SARS 3CLpro inh: SARS-CoV 3CLpro protease inhibition; 290,000 compounds, 0.14% hits; recombinant SARS-CoV 3CLpro, quenched FRET peptide cleavage; inhibition, % at 6 µM; P0C6X7; in the data active means inhibition above about 12%
RecA intein inh: Mtb RecA intein splicing inhibition. inhibition, % (test concentration not listed). cell-free RecA intein splicing, fluorescence. 290,000 compounds, 0.75% hits. P9WHJ3. AID 2221; in the data active means inhibition above about 30%
Target sequence (P9WHJ3 whole entry, looked up): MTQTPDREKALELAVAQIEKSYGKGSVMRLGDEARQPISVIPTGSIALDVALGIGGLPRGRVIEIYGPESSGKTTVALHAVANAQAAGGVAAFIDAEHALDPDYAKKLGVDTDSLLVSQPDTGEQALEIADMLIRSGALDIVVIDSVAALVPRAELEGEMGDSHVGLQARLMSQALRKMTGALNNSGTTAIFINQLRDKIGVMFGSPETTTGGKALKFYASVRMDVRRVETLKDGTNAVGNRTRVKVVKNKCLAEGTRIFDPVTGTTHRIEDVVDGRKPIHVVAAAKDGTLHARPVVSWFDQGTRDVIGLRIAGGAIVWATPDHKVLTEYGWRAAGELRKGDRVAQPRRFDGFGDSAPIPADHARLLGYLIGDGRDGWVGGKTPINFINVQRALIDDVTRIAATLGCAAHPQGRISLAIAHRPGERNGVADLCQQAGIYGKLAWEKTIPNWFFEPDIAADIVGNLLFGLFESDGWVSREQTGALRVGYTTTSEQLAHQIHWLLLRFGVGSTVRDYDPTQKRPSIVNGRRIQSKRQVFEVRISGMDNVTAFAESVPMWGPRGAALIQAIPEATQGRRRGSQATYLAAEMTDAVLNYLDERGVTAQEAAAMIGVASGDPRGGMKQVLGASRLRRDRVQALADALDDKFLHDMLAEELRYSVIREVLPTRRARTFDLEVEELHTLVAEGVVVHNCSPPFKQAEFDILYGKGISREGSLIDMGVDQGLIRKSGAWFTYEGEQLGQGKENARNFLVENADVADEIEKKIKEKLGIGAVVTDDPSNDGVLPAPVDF
GDH-TPI counter-1: inhibits GDH-TPI coupling enzymes, artifact for Mtb FBA screen; GDH-TPI coupled enzyme counterscreen, NADH absorbance; AID 588335; inhibition, % at 4.8 µM; 360,000 compounds, 1.2% hits; in the data active means inhibition above about 30%
VHR inh abs: blocks human VHR1 dual specificity phosphatase. inhibition, % at 13.3 µM. P51452. 290,000 compounds, 0.52% hits. recombinant VHR phosphatase, pNPP absorbance; in the data active means inhibition above about 50%
CCHFV vOTU inh: blocks the CCHF virus ovarian tumor domain protease | CCHFV vOTU protease, Pep-AMC fluorescence | 370,000 compounds, 0.55% hits | inhibition, % at 11.5 µM; in the data active means inhibition above about 30%
Mtb FBA inh: inhibits M. tuberculosis FBA enzyme | purified M. tuberculosis FBA, fluorescence read-out | P9WQA3 | inhibition, % at 1 µM | 360,000 compounds, 2.3% hits
Mtb FBA confirm: confirmation of M. tuberculosis fructose-bisphosphate aldolase inhibitors; shares compounds with Mtb FBA inh; inhibition, % at 1 µM; purified M. tuberculosis FBA, fluorescence read-out; 5,600 compounds, 78% hits
GDH-TPI counter-2: counter-screen for M. tuberculosis FBA inhibitors: GDH-TPI coupled enzyme inhibition; 5,600 compounds, 81% hits; shares compounds with Mtb FBA inh; GDH-TPI coupled enzyme counterscreen, fluorescence; AID 652141; inhibition, % at 1 µM; in the data active means inhibition above about 10%
GDH-TPI dose: counter-screen for M. tuberculosis FBA inhibitors: GDH-TPI dose response | shares compounds with Mtb FBA inh | GDH-TPI coupled enzyme assay, fluorescence, artifact counterscreen | IC50, µM | 170 compounds, 79% hits | AID 652145; call rule not given here
Each line names hits and unclear results; the compound was inactive in the other large screens (follow-up assays come after a bar, where shown). A selection: hits, their analogues and other compounds. The true share with any hit is near 4.7%. Unless noted, no stated cut-off is given here; in the data, active means inhibition above about 27%; inactive means the rest.

CCn1c2ccccc2c2cc(NC(=O)COC(=O)c3ccc(F)cc3F)ccc21	none (no result: SARS 3CLpro inh, RecA intein inh, GDH-TPI counter-1, VHR inh abs, Mtb FBA inh)
CN(C)CCn1c(SCc2ccccc2C#N)nc2c(sc3ccccc32)c1=O	Mtb FBA inh 50 | Mtb FBA confirm 75 | GDH-TPI counter-2 59
Cc1c(Cc2ccccc2)c(=O)oc2c(C)c(OCc3nn[nH]n3)ccc12	Mtb FBA inh 65.9 (no result: RecA intein inh) | Mtb FBA confirm active | GDH-TPI counter-2 active
c1ccc2cc3[nH]c(CN4CCOCC4)nc3cc2c1	Mtb FBA inh 103.0 | Mtb FBA confirm inactive | GDH-TPI counter-2 inactive
COc1cc(OC)cc(-c2c(C#Cc3ccsc3)c3cc(-c4ccc(C(N)=O)cc4)ccc3n2C)c1	Mtb FBA inh 32.1 (no result: SARS 3CLpro inh, RecA intein inh, VHR inh abs) | Mtb FBA confirm 35.7 | GDH-TPI counter-2 16.3
CCCCNc1c(-c2cccc(SC3CCCCC3)c2)nc2ccc(Cl)cn12	none (no result: SARS 3CLpro inh, VHR inh abs)
O=C(O)CN1C(=O)/C(=C\c2cccc(OCc3ccccc3)c2)SC1=S	none
COc1ccc2oc(C(=O)NCCN3CCOCC3)c(C)c2c1OC	Mtb FBA inh 102 | Mtb FBA confirm active | GDH-TPI counter-2 186
Cc1cc2nc(-c3ccccc3)cc(=O)n2[nH]1	Mtb FBA inh 47.3 | Mtb FBA confirm active | GDH-TPI counter-2 active
COc1ccc(CN2CCNC(=O)C2CC(=O)NCCCC2CCCC2)c(F)c1 (stereo unspecified)	none
Nc1cc(Cl)ccc1C(=O)OCC(=O)N1CCCC1	Mtb FBA inh 59 | Mtb FBA confirm 93 | GDH-TPI counter-2 84
Cc1ccc(C(=O)OCC(=O)NCC2CCCO2)c(C)c1 (stereo unspecified)	none
Cc1ccc(C2Nc3ccccc3-c3nc4ccccc4n32)o1 (stereo unspecified)	Mtb FBA inh 82.2 | Mtb FBA confirm 119.2 | GDH-TPI counter-2 95.2
Cc1cc2nc(-c3ccc(SCc4ccc(C(=O)O)cc4)nc3)[nH]c2cc1C	Mtb FBA inh 58 (no result: VHR inh abs) | Mtb FBA confirm inactive | GDH-TPI counter-2 inactive
COc1ccccc1N1C(=O)c2ccccc2NC1c1ccc(O)cc1 (stereo unspecified)	Mtb FBA inh 42 | Mtb FBA confirm 52 | GDH-TPI counter-2 45
COC(=O)C1CCN(C(=O)/C=C/c2ccc(OC)cc2)CC1	none
N#C/C(=C\c1ccc(Cl)cc1Cl)c1n[nH]c(Cn2cncn2)n1	Mtb FBA inh 36.2 | Mtb FBA confirm active | GDH-TPI counter-2 164.8
COC(=O)c1cc(NC(=O)CSc2nnc(N)s2)ccc1Cl	none
Oc1ccccc1CNc1cnc2ccccc2c1	Mtb FBA inh 39.6 | Mtb FBA confirm inactive | GDH-TPI counter-2 inactive
Cc1onc(-c2ccccc2)c1C(=O)Nc1ncc([N+](=O)[O-])s1	none
COc1cccc2[nH]c(C(=O)NCc3ccccc3)cc12	Mtb FBA inh 68.3 | Mtb FBA confirm 74.5 | GDH-TPI counter-2 72.6
Fc1ccc(-c2cn3ccccc3n2)cc1	none
COc1ccc(-c2oc3ccc(-c4cc(OC)c(OC)c(OC)c4)cc3c2-c2ccc(OC)nc2)cc1	none
CCOC(=O)C1=NN(c2ccc(OC)cc2)C2C(=O)N(c3ccccc3OC)C(=O)C12 (stereo unspecified)	none (no result: RecA intein inh)
Cc1ccc(CNS(=O)(=O)c2ccc(-c3cnc(C4CC4)o3)cc2)cc1	Mtb FBA inh 41.0 | Mtb FBA confirm 40.1 | GDH-TPI counter-2 25.2
COc1ccc(NS(=O)(=O)N2CCCCC2)cc1	none (no result: SARS 3CLpro inh, RecA intein inh, VHR inh abs)
COc1ccc(-c2cnnn2-c2ccc(NC(=O)/C=C/c3ccc(OC)c(OC)c3)cc2)cc1	none
COc1ccc(/C=N/c2oc(-c3ccccc3)cc2C#N)cc1OC	Mtb FBA inh 48 | Mtb FBA confirm 28 | GDH-TPI counter-2 25
COc1ccc(OC)c(/C=N/NC(=O)Cc2nc3ccccc3[nH]2)c1	Mtb FBA inh 74 | Mtb FBA confirm 51 | GDH-TPI counter-2 30
COc1cccc(N(C)C(=O)[C@@H](C)[C@@H](O)c2ccc(Cl)cc2)c1	none (no result: SARS 3CLpro inh, RecA intein inh, GDH-TPI counter-1, VHR inh abs, Mtb FBA inh)
O=C(COc1ccccc1)Nc1cccc(-c2nc3cc4ccccc4cc3[nH]2)c1	Mtb FBA inh 72 (no result: RecA intein inh) | Mtb FBA confirm 101 | GDH-TPI counter-2 79
Cc1c(C(=O)NCCO)sc2nc3n(c(=O)c12)CCC3	none
Cc1c(NCc2cc(Cl)cc(Cl)c2O)c(=O)n(-c2ccccc2)n1C	none
Cc1cc(O)c(C(C[N+](=O)[O-])c2ccc(Cl)cc2)c(=O)o1 (stereo unspecified)	Mtb FBA inh 102 | Mtb FBA confirm inactive | GDH-TPI counter-2 inactive
O=C(O)CN1C(=O)/C(=C/c2cccc(Cl)c2)Oc2ccccc21	Mtb FBA inh 67.2 | Mtb FBA confirm active | GDH-TPI counter-2 active
Cc1c(OC(C)C(=O)NCCCN2CCOCC2)ccc2c3c(c(=O)oc12)CCCC3 (stereo unspecified)	Mtb FBA inh 27 | Mtb FBA confirm 48 | GDH-TPI counter-2 38
Cn1c(SCC(=O)NNC(=O)c2ccccc2Br)nnc1C(F)(F)F	none (no result: SARS 3CLpro inh, RecA intein inh, VHR inh abs)
O=C1NC(=O)c2cc3ccccc3cc21	Mtb FBA inh 36.5 (no result: SARS 3CLpro inh, RecA intein inh, VHR inh abs) | Mtb FBA confirm 34.4 | GDH-TPI counter-2 23.9
CCOc1cc2c(cc1O)C(=NOC)CC1C2CCC2(C)C(O)CCC12 (stereo unspecified)	none (no result: SARS 3CLpro inh, RecA intein inh, VHR inh abs)
Cc1csc(-c2nc3ccccc3n2C(C(=O)Nc2c(C)cccc2C)C2CC2)c1 (stereo unspecified)	none (no result: SARS 3CLpro inh, RecA intein inh, GDH-TPI counter-1, VHR inh abs, Mtb FBA inh)
C[N+]1(CC(=O)OCCCc2ccccc2)CCCCC1	Mtb FBA inh 30 | Mtb FBA confirm 60 | GDH-TPI counter-2 42
O=C(O)C1C2C=CC(C2)C1C(=O)Nc1ccc2c(c1)OCCO2 (stereo unspecified)	none (no result: CCHFV vOTU inh)
COc1ccc(C2Nc3ccccc3NC3=C2C(=O)CC(C)(C)C3)c(OC)c1OC (stereo unspecified)	none
Fc1ccc(-c2nc(-c3cccs3)[nH]c2-c2ccc(F)cc2)cc1	Mtb FBA inh 50.4 | Mtb FBA confirm active | GDH-TPI counter-2 active
O=c1cc(C2CCCCC2)[nH]c(=O)[nH]1	none (no result: SARS 3CLpro inh, RecA intein inh, VHR inh abs)
O=C1CC(C(=O)Nc2ccc(O)c(C(=O)O)c2)C(c2ccccc2)O1 (stereo unspecified)	Mtb FBA inh 59 | Mtb FBA confirm 143 | GDH-TPI counter-2 165
CCCOc1ccc(-c2nc(C#N)c(N3CCN(C)CC3)o2)cc1	Mtb FBA inh 40 | Mtb FBA confirm inactive | GDH-TPI counter-2 inactive
COCCCNC(=S)Nc1ccc2nc(N3CCOCC3)cc(C)c2c1	none
CCOc1ccc(C(C(=O)NCC2CCCO2)N(C(=O)c2snc(C(N)=O)c2N)c2cccc(F)c2)cc1 (stereo unspecified)	Mtb FBA inh 34.2 | Mtb FBA confirm 91.0 | GDH-TPI counter-2 72.0
CCOCCCn1c(=N)c(C(=O)Nc2cc(C)on2)cc2c(=O)n3ccccc3nc21	none (no result: RecA intein inh, GDH-TPI counter-1, VHR inh abs, CCHFV vOTU inh, Mtb FBA inh)
CCN1CCN(c2c(S(=O)(=O)c3ccc(C)c(C)c3)cnc3ccc(F)cc23)CC1	none
CC(C)(C)C(=O)N1Cc2cc(-c3ccccc3)ccc2-n2nncc2C1	none (no result: SARS 3CLpro inh, RecA intein inh, GDH-TPI counter-1, VHR inh abs)

Screening results deposited in PubChem by several laboratories.
